This is part of a sample that, as a whole, favours compounds with a hit. Of some 83,000 tested, about 20% had one in any assay.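 Results are percent growth after 48 hours of single-concentration exposure. 100 means growth as in untreated cells, lower positive values show inhibition; negative values down to -100 show cell death.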 A number with no mark means an inactive call. Activity calls are given as the source filed them. The calls were made as follows: active = growth percent below 10; inactive = the rest.

Some test systems named below: HCT-15 colon; HT29 colon; SNB-75 CNS; SNB-19 CNS; U251 CNS; PC-3 prostate; SK-MEL-5 melanoma; UACC-62 melanoma; LOX IMVI melanoma; SK-MEL-28 melanoma; SK-MEL-2 melanoma; EKVX NSCLC; SN12C renal; UO-31 renal; TK-10 renal; ACHN renal; CAKI-1 renal; A498 renal; CCRF-CEM leukemia; HL-60(TB) leukemia.
Holding throughout (assay): NCI-60 one-dose screen, 48 h (100 = growth as untreated, 0 = no growth, -100 = all killed)
Holding throughout (conditions): 10 µM unless noted

As for `CCCC(C)SP(=S)(SC(C)CCC)SC(C)CCC` (configuration not stated), the growth with HCT-15 colon was 103%; with HT29 colon, 100%; with SNB-75 CNS, 106%; in the assay on SNB-19 CNS it was 108%; with U251 CNS, 103%; with PC-3 prostate, 99.8%. The growth with SK-MEL-5 melanoma was 91.9%; with UACC-62 melanoma, 101%; with LOX IMVI melanoma, 93.6%; in the assay on SK-MEL-28 melanoma it was 107%; with SK-MEL-2 melanoma, 107%; in the assay with EKVX NSCLC it was 96.7%. Also, the growth in the assay with SN12C renal is 108%; with UO-31 renal it was 93%; in the assay on TK-10 renal, 104%; in the assay on ACHN renal, 113%; in the assay with CAKI-1 renal, 104%; in the assay on A498 renal it was 113%. In addition, in the assay on CCRF-CEM leukemia, the growth was 103%.
As for `COc1ccc(N(CC(=O)NCCC[Te]c2ccccc2)C(=O)c2ccccc2)cc1`, the growth in the assay with HCT-15 colon was 9.28% (active); with HT29 colon it was -25.5% (active); in the assay on SNB-75 CNS, 69.5%; in the assay on SNB-19 CNS, 36.2%; in the assay with U251 CNS, 14.4%; in the assay with PC-3 prostate, 7.26% (active). Further, the growth was 55.2% in the assay on SK-MEL-5 melanoma; 84.1% in the assay on UACC-62 melanoma; 32.8% with LOX IMVI melanoma; 145% with SK-MEL-28 melanoma; 101% in the assay on SK-MEL-2 melanoma; 2.14% (active) with EKVX NSCLC. Besides, the growth in the assay on SN12C renal was 19.9%; in the assay on UO-31 renal, 12.9%; with TK-10 renal, 97.7%; in the assay with ACHN renal, 87.7%; with CAKI-1 renal, 84.9%; in the assay with A498 renal, 16.1%. The growth in the assay with HL-60(TB) leukemia was 36.9%; in the assay with CCRF-CEM leukemia, 15.1%.
As to `C[C@]12CCc3sc(Nc4ccc(F)cc4)nc3C1=CC[C@@H]1[C@@H]2CC[C@]2(C)C(=O)CC[C@@H]12`, the growth in the assay on HCT-15 colon is 32.2%; with HT29 colon it was 35.5%; with SNB-75 CNS it was 66.7%; in the assay on SNB-19 CNS it was 67.4%; in the assay with U251 CNS, 47.2%; with PC-3 prostate it was 64.3%. Also, the growth was 71.3% with SK-MEL-5 melanoma; 69.6% in the assay with UACC-62 melanoma; 56.6% in the assay with LOX IMVI melanoma; 46.5% in the assay on SK-MEL-28 melanoma; 76.8% in the assay with SK-MEL-2 melanoma; 78.3% in the assay on EKVX NSCLC. The growth with SN12C renal is 73.8%; with UO-31 renal it was 59.8%; with TK-10 renal it was 94.4%; in the assay on ACHN renal, 77.9%; in the assay with CAKI-1 renal, 68%; with A498 renal, 75.7%. Also, the growth in the assay on HL-60(TB) leukemia was 49.8%; in the assay with CCRF-CEM leukemia it was 14%.
In the case of `CC1(C)C=Cc2c(ccc3c2[N+]([O-])=C2C3=C[C@@]34NC(=O)[C@]5(CCCN5C3=O)C[C@@H]4C2(C)C)O1`, the growth with HCT-15 colon was 46.8%; with HT29 colon it was 24.6%; in the assay on SNB-75 CNS, 62.1%; with SNB-19 CNS, 50.7%; in the assay on U251 CNS, 35.3%; in the assay with PC-3 prostate it was 45.5%. In addition, the growth is 19.2% in the assay with SK-MEL-5 melanoma; 64.6% in the assay with UACC-62 melanoma; 27.6% in the assay with LOX IMVI melanoma; 71.1% in the assay on SK-MEL-28 melanoma; 69.8% in the assay with SK-MEL-2 melanoma; 34.3% in the assay with EKVX NSCLC. The growth is 30.7% in the assay on SN12C renal; 73.5% in the assay with UO-31 renal; 83.1% in the assay on TK-10 renal; 39.7% in the assay on ACHN renal; 27% in the assay with CAKI-1 renal; 69% in the assay on A498 renal. Besides, the growth in the assay with CCRF-CEM leukemia is 14.2%.
Regarding `COc1ccc2c(c1)c(-c1nc(-c3c[nH]c4ncccc34)cs1)cn2CCCCN1CCOCC1`, the growth is -31.7% (active) in the assay with HCT-15 colon; -84.4% (active) with HT29 colon; 40.1% in the assay on SNB-75 CNS; 52.4% with SNB-19 CNS; 4.84% (active) with U251 CNS; 30.1% with PC-3 prostate. Also, the growth in the assay with SK-MEL-5 melanoma was 26%; in the assay on UACC-62 melanoma, 20.4%; with LOX IMVI melanoma, -34.7% (active); in the assay on SK-MEL-28 melanoma, -90.3% (active); in the assay with SK-MEL-2 melanoma, 69%; with EKVX NSCLC, 68.4%. The growth was 61.9% in the assay on SN12C renal; 22.8% in the assay on UO-31 renal; 64.4% with TK-10 renal; 17.1% in the assay with ACHN renal; 37.5% in the assay with CAKI-1 renal; 92.3% with A498 renal. Also, the growth with CCRF-CEM leukemia was -8.39% (active).
For the molecule `C[C@@]12CCCc3coc(c31)C(=O)c1cc3c(cc12)C(=O)C1=C(NCCS1(=O)=O)C3=O`, the growth was 8.66% (active) with HCT-15 colon; -4.92% (active) in the assay with HT29 colon; -87.5% (active) with SNB-75 CNS; -68.8% (active) in the assay with SNB-19 CNS; -61% (active) in the assay with U251 CNS; -6.62% (active) in the assay on PC-3 prostate. Besides, the growth in the assay with SK-MEL-5 melanoma was -98% (active); in the assay with UACC-62 melanoma, -68% (active); in the assay with LOX IMVI melanoma, -42.7% (active); in the assay with SK-MEL-28 melanoma, -9.02% (active); in the assay on SK-MEL-2 melanoma, -41.3% (active); with EKVX NSCLC, 11.1%. In addition, the growth is -79.3% (active) in the assay on SN12C renal; 35.7% in the assay with UO-31 renal; 28.2% with TK-10 renal; 30.6% in the assay on ACHN renal; 10.5% with CAKI-1 renal; 35.3% with A498 renal. For the same molecule, the results for the growth with HL-60(TB) leukemia and in the assay with CCRF-CEM leukemia were -45% (active) and -28.7% (active), respectively.
With `C[C@]12CC[C@H]3[C@@H](C[C@@H]4SC(Nc5cccc(F)c5)=N[C@@]45CC(=O)CC[C@]35C)[C@@H]1CCC2=O`, the growth is 6.88% (active) in the assay on HCT-15 colon; -3.32% (active) in the assay with HT29 colon; 18.7% in the assay on SNB-75 CNS; 62.8% in the assay with SNB-19 CNS; 15.7% in the assay on U251 CNS; 19.1% with PC-3 prostate. For the same molecule, the growth was 32.1% with SK-MEL-5 melanoma; 37.5% with UACC-62 melanoma; 6.22% (active) in the assay with LOX IMVI melanoma; 39.4% in the assay with SK-MEL-28 melanoma; 21.8% in the assay with SK-MEL-2 melanoma; 46.4% with EKVX NSCLC. Further, the growth with SN12C renal is 28.5%; in the assay on UO-31 renal it was -26.9% (active); in the assay with TK-10 renal, 20.3%; with ACHN renal, 1.56% (active); with CAKI-1 renal, 50.5%; in the assay on A498 renal, 22.9%. Besides, the growth in the assay on HL-60(TB) leukemia is 8.58% (active); in the assay on CCRF-CEM leukemia, 4.95% (active).

(Values after PubChem BioAssay (NCI).)
